Data published in ChEMBL document CHEMBL4513216, “Probing the Open Global Health Chemical Diversity Library for Multistage-Active Starting Points for Next-Generation Antimalarials” (ACS Infect Dis, 2020).
Screen size: about 69,000 compounds; about 8,600 (12%) showed an effect of 50% or more. For the sample, strong results were picked, then their nearest neighbours and some compounds at random.

Each compound was assayed on Plasmodium berghei (assay: Screen against P. berghei liver stage (PbLuc), transformed with Luciferase, at 10uM). Details: tested at 10 uM.
Type: functional, HepG2

Structure (SMILES)	INHIBITION [%]
O=C(c1nc2sccn2c1-c1ncc[nH]1)N1CCCCC1	50.2
Cc1oc(-c2ccsc2)nc1CNC(C)Cn1cccn1 (centres undefined)	39.7
CC(O)CN(C)S(=O)(=O)c1ccc(C#N)cc1F (centres undefined)	64.6
Cc1cc(C[C@@H]2CCC[C@H]2NCc2c[nH]nc2-c2ccccc2)on1	5.56
CCC(NC1CSCCSC1)c1ccc(S(C)(=O)=O)cc1 (centres undefined)	29.4
COCCCN1Cc2cccc(NC(=O)c3cc(F)cc(F)c3)c2C1	45.7
CCc1nnc2n1CCN(CC(=O)Nc1cc(C)nn1C)C2	45.6
O=C(C1=CCCC1)N1CC[C@]2(C[C@H](OCc3cccnc3)CO2)C1	16.9
CSCCCN1C[C@H](NC(=O)c2cnn(C)c2)[C@@H](C2CC2)C1	12.6
CCc1nc2c(NCC3COc4ccccc4C3)ncnc2o1 (centres undefined)	91.5
O=C(c1cc(=O)c(OCc2ccccc2F)co1)N1CCCC1	-51.9
CO[C@@H]1CN(c2ccccc2)S(=O)(=O)[C@@]12CCN(C)C2	32.1
N#Cc1c(CN2CCCC2Cn2cncn2)cn2ccccc12 (centres undefined)	-36
COc1cc(N2C[C@H]3CN(C(=O)c4cccnc4)C[C@H]3C2)ncn1	0.164
CC(C)(N)c1cn(C2CCN(c3ncccc3Cl)CC2)nn1	30.4
Cc1n[nH]c(C)c1CCCN(C)Cc1c[nH]nc1-c1ccc(F)cc1	40.2
CC(C)(C)CC(NC(=O)N1CCC(C(N)=O)CC1)C(F)(F)F (centres undefined)	-50.7
CC(C)(C)S(=O)(=O)CCNC(=O)c1ccc2ccccc2c1	-35.8
COc1ccc2c(c1)C1(CCN(Cc3cccnc3)CC1)N(C)CC2	-27.4
Cc1cc(N(C)C)nc(C2CCCN2)n1 (centres undefined)	15.5
CS(=O)(=O)N1CCOCC12CCN(c1nncs1)CC2	26.5
COc1cccc(C)c1C(=O)N1CCc2ncnc(NCCO)c2CC1	27.6
CC(CN1CCOCC1)NC(=O)NCCc1ccc(Cl)s1 (centres undefined)	53.4

Structure (SMILES)	INHIBITION [%]
Cn1ccc2c(ccn2CC(=O)Nc2ccc(Br)cc2)c1=O	63.5
Cn1c(Cn2ncc(N3CCCCC3)cc2=O)nc2ccccc21	40.3
Cc1noc(CNc2ccc(OC(F)F)cc2OC(F)F)n1	-29.9
c1cncc(-c2noc(CNC3CCc4ncnn4C3)n2)c1 (centres undefined)	29.4
CC(C)c1nc(CN(C)C(=O)CCc2ccc3c(c2)OCO3)cs1	19.4
COCC(=O)NC(C)Cc1cccc(OC)c1 (centres undefined)	15.5
O=C(CCO)N1CC2(CCN(c3ccccc3)C2)C1	61.9
CC(C)CNC(=O)C1CC(=O)N(c2n[nH]c3ccccc23)C1 (centres undefined)	-11.7
CCCn1c(N2CCCC2)nc2c(C)nn(C)c2c1=O	44.05
Cc1nc2n(n1)CC(Nc1nc(-c3ccccc3)no1)CC2 (centres undefined)	-6.51
CN(CCC#N)C(=O)Cn1cnc2c(Br)cccc2c1=O	11.9
CNC(=O)[C@@H]1COC[C@H]2CN(C(=O)c3ccc(C)c(C)c3)C[C@H]21	51.2
Cc1ccc(C(CNC(=O)Cc2nc3ncccn3n2)N(C)C)cc1 (centres undefined)	56.8
CN(CCc1ccccn1)C(=O)C(O)c1cc(Cl)cc(Cl)c1 (centres undefined)	10.1
Cc1nc(NCC(O)CN2CCCCCC2)c2c(C)nn(C)c2n1 (centres undefined)	-30.3
O=C(c1ccco1)N1CC[C@@H]2O[C@H](COCCN3CCCC3)CC[C@@H]21	24.1
COCc1noc(CCNc2ncnc3c2CCNCC3)n1	-58
COc1cc(N2C[C@@H]3COC[C@]3(COc3ccccn3)C2)ncn1	-6.3
O=C(c1cccs1)N1CCC2(CC1)CN(c1ccsc1)C(=O)CO2	22.9
CN1CCN(C2CCN(CC(O)c3ccccc3)CC2)C1=O (centres undefined)	16.715
Cc1c(NCCO)cccc1OC1CCCC1	-64.6
O=C(NC1CC1)N1CC[C@H](OCC2CC2)[C@@H]1Cc1cccnc1	29
CCN1C[C@@H]2[C@@H](OC)CCN(S(=O)(=O)c3cccnc3)[C@@H]2C1	26.4

Structure (SMILES)	INHIBITION [%]
O=C(c1ccncc1)N1C[C@H]2CC[C@@H](C1)N(C(=O)N1CCOCC1)C2	-20.6
CCOc1ccc2[nH]c(=O)c(CN3CCN(S(N)(=O)=O)CC3)cc2c1	94.3
COCC1CN(S(=O)(=O)C2CC2)Cc2ncn(CC3CC3)c21 (centres undefined)	51
CC(CCc1ccc(O)cc1)NC1CCN(S(C)(=O)=O)CC1 (centres undefined)	55.5
Cc1ccc(-n2ncc(C(=O)N3CCCC3c3cnn(C)c3)c2C)cc1 (centres undefined)	2.3
Cc1nnc(NC(=O)CN2CCc3nn(C(C)C)c(=O)cc3C2)s1	-18
CC1CCN(C(=O)[C@@H]2CC[C@@H]3[C@@H](CCN3c3ncc(F)cn3)O2)CC1	62.4
COCC(=O)N1Cc2c(-c3cccc(C)c3)nc(N)nc2C1C (centres undefined)	-24.1
NCC1Cc2cc(Oc3cc(F)c(CN4CCCC4)c(F)c3)ccc2O1 (centres undefined)	74
CCN1CC[C@@]2(C(=O)Nc3ccccc3)CCN(S(C)(=O)=O)CC[C@@H]12	35.8
COc1cc(C(C)=O)ccc1OCC(=O)c1cccn1C	41.3
CCc1c(C)sc2c1c(N)nc(=O)n2CCN(C)C	-14.2
Cc1cc(NC(=O)NCCc2ccc(S(N)(=O)=O)cc2)n(C)n1	-193
Cn1cc(CN2CCCC3(CCN(Cc4cccnc4)C3=O)C2)cn1 (centres undefined)	43.2
O=C(CNC(=O)N1CCc2c([nH]c3ccc(Cl)cc23)C1)NCCCO	4.25
Cc1cc(F)ccc1S(=O)(=O)N1C[C@@H](C)[C@@](C)(O)C1	52.5
O=C([C@H]1CCS(=O)(=O)[C@@H]2CN(Cc3ccc(F)cc3)C[C@H]12)N1CCCC1	12.7
CC(C)(C)C(=O)N1C[C@H](c2ccsc2)[C@H]2CN(Cc3cccs3)CC[C@H]21	54.6
COc1cccc2c1CCN(C(=O)NCc1nnc3ccccn13)C2	-102
Cc1ccccc1C1(CNC(=O)c2ccc(S(C)(=O)=O)cc2)CC1	30.3
O=C(NCC1CCCO1)c1cc(-c2cccnc2)c2cnccc2n1 (centres undefined)	31.3
Cn1nc(C2CCN(C(=O)CN3CCCCC3)CC2)c2cccnc21	23.2
Cc1noc(C(C)N2CCN(Cc3nnc(C4CC4)o3)CC2)n1 (centres undefined)	-19.6
